From PubChem BioAssay (NCATS)
Unmarked numbers belong to inactive results. Records with an inconclusive call do not appear. Entries that show only a call come without a potency. Calls of active or inactive are those of the source. The call rests on the fitted dose curve; in most records, active means well fitted curve in the direction sought with a large enough effect; inconclusive means small, poorly fitted or top-dose-only effect, or another doubt; inactive means no such curve, though single readings can be large; an effect the other way counts as inactive or inconclusive.

Experiments:
[1] = qHTS for inhibitors of adenylyl cyclases using a fission yeast platform: a pilot screen against the NCATS LOPAC library (AID 1347410)
Procedure, shortened: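 Inhibition of GNAS-stimulated AC9 activity in S. pombe was inferred from derepression of a PKA-repressed fbp1-GFP reporter, measured as cytometric fluorescence after 18 h at 30C with compounds at up to 57 µM.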

[2] = target: Protein phosphatase 1D (Homo sapiens) (UniProt O15297); test: RapidFire Mass Spectrometry qHTS Assay for Modulators of WT P53-Induced Phosphatase 1 (WIP1) (AID 1347424);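 further: amount of dephosphorylated VEPPL-S-QETFS peptide product formed by WIP1; series mostly up to about 63 µM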
Procedure, shortened: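 Mass-spectrometric measurement of dephosphorylated peptide after a 5 min room-temperature reaction of 10 nM WIP1 with 2 uM phosphopeptide, following 1 h compound preincubation in 30 mM MgCl2 buffer.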

[3] = target: Protein phosphatase 1D (Homo sapiens) (UniProt O15297); test: Rhodamine-PBP qHTS Assay for Modulators of WT P53-Induced Phosphatase 1 (WIP1) (AID 1347425)
Procedure, shortened: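 Read-out: Rhodamine-PBP fluorescence (ex 525/em 598 nm) for released Pi, read each minute for 11 min after adding 10 uM VEPPL-pS-QETFS; signal taken as f1 minus pre-substrate f0. Enzyme 5 nM WIP1 with 1 hr room-temperature compound preincubation.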

[4] = Validation qHTS assay for inhibitors of Activation Induced Cytidine Deaminase (AID): UDG Counterscreen signal (AID 1347427)
Procedure, shortened: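 Fluorescence at 560 nm excitation, 665 nm emission reports UDG signal after 250 mM NaOH (2x) addition and 30 min. Enzymes (AID 1 uM, UDG 2 U/mL, at 4/3x) preincubated 10 min with compound, then 4 h with 4x 250 nM DJC20/DJC23 substrate at room temperature.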

[5] = target: Single-stranded DNA cytosine deaminase (Homo sapiens) (UniProt Q9GZX7); test: Validation qHTS assay for inhibitors of Activation Induced Cytidine Deaminase (AID): AID signal (AID 1347429)
Procedure, shortened: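 Compounds (up to 114 uM final) are tested against AID plus UDG using DJC20/DJC23 FRET substrate. Reactions incubate 4 hr at room temperature, receive NaOH for 30 min, and are read at Ex 540/Em 590 nm.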

[6] = Primary qHTS for inhibitors of La Crosse Virus (LACV) - induced cell death in SH-SY5Y cells (AID 1508616);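 further: top concentration of the series differs between compounds; higher means more rescue of cells from virus-induced death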
Procedure, shortened: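 Screening measures cell viability in LACV-infected SH-SY5Y cultures. Compound was added before virus (0.01 MOI), and ATP was detected by luminescence 6 days later.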

[7] = target: Calcium and integrin-binding protein 1 (Homo sapiens) (UniProt Q99828); test: Primary qHTS for Identification of Calcium Integrin Binding Protein 1 (CIB1) Competitor (AID 1508620);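 further: GST tagged CIB1 binding a fluorescein labelled alphaIIb integrin peptide tracer; top concentration of the series differs between compounds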
Procedure, shortened: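 Fluorescence polarization competition: CIB1-GST (1 uM final) preincubated with compound 15 min at room temperature, then FITC-labeled alphaIIb peptide (100 nM final) added for another 15 min. Polarization read at Ex 480/Em 540.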

[8] = target: Calcium and integrin-binding protein 1 (Homo sapiens) (UniProt Q99828); test: Validation qHTS for Identification of Calcium Integrin Binding protein 1 (CIB1) Competitor (AID 1508618)
Procedure, shortened: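 CIB1-GST (1 uM final) in 5 mM HEPES pH 7.4, 125 mM NaCl, 5 mM CaCl2, 0.01% Tween20 was preincubated 15 min at room temperature with compound (up to 114 uM), then FITC-alphaIIb peptide (100 nM) added for 15 min; fluorescence polarization read.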

[9] = qHTS to identify inhibitors of the type 1 interferon - major histocompatibility complex class I in skeletal muscle: primary screen against the NCATS Mechanism Interrogation Plate v5.0 (MIPE) Libary (AID 1347411); further: nearly all actives have a fitted effect of over 65% in size; further: potency means the concentration at half of the fitted maximal effect
Procedure, shortened: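 IFN-beta-driven (4 ng/ml) HLA-B-HiBit expression in CRISPR-tagged C25cl48 myoblasts; compounds 11-pt, 1:3, max 46 uM, 24 hr exposure; lytic NanoLuc complementation luminescence.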

Protein phosphatase 1D (Homo sapiens), sequence (O15297 whole entry, looked up): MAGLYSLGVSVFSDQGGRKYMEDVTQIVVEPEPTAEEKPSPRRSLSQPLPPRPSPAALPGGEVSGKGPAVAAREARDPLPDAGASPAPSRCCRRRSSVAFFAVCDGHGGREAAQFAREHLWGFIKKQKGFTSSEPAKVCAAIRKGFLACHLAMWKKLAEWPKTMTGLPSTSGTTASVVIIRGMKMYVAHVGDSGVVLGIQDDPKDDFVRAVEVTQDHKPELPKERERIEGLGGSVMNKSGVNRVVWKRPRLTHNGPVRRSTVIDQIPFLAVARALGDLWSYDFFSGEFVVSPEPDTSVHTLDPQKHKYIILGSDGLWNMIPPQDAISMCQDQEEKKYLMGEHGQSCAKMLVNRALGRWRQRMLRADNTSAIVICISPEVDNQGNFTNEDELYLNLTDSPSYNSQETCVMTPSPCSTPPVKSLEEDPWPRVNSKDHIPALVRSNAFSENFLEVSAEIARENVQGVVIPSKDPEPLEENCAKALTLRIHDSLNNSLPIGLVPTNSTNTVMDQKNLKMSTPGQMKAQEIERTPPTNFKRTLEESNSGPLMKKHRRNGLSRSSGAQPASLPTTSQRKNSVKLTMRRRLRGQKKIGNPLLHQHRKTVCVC
Calcium and integrin-binding protein 1 (Homo sapiens), sequence (Q99828 whole entry, looked up): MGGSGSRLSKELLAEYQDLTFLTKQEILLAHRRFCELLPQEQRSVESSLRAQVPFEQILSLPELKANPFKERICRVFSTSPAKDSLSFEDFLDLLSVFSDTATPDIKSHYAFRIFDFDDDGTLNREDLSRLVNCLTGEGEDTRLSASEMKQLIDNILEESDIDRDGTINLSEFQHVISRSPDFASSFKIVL
Single-stranded DNA cytosine deaminase (Homo sapiens), sequence (Q9GZX7 whole entry, looked up): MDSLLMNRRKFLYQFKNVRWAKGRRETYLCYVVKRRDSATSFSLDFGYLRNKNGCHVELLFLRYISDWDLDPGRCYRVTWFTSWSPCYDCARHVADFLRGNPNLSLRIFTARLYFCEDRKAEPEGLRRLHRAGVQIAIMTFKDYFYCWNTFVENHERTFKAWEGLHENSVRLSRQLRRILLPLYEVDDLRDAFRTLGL

Row | SMILES | outcome [1] | outcome [2] | outcome [3] | Potency [4] | Potency [5] | outcome [6] | outcome [7] | outcome [8] | Potency [9]
1 | CC(C)C(=O)c1c(C(C)C)nn2ccccc12 | inactive | inactive | inactive | inactive | inactive | inactive | inactive | – | –
2 | CSc1ccc2c(c1)N(CCC1CCCCN1C)c1ccccc1S2 (stereo not given) | inactive | inactive | inactive | inactive | inactive | inactive | inactive | inactive | –
3 | CSc1ccc2c(c1)C(N1CCN(C)CC1)Cc1ccccc1S2 (stereo not given) | inactive | inactive | inactive | inactive | inactive | inactive | – | – | –
4 | CC1=C(/C=C/C(C)=C/C=C/C(C)=C/C(=O)O)C(C)(C)CCC1 | inactive | – | inactive | inactive | inactive | inactive | – | – | inactive
5 | CC1=C(CC(=O)O)c2cc(F)ccc2/C1=C\c1ccc(S(C)=O)cc1 (stereo not given) | inactive | inactive | inactive | inactive | inactive | – | – | – | –
6 | CCN(CC)CCNC(=O)c1cc(Cl)c(N)cc1OC | inactive | inactive | inactive | inactive | inactive | inactive | – | – | –
7 | CNCCC(Oc1ccc(C(F)(F)F)cc1)c1ccccc1 (stereo not given) | inactive | inactive | inactive | – | – | – | – | – | –
8 | CN(C)CCOC(C)(c1ccccc1)c1ccccn1 (stereo not given) | inactive | inactive | inactive | inactive | inactive | inactive | – | – | –
9 | CCCCN(CCCC)CC(O)c1cc(Cl)cc2c1-c1ccc(Cl)cc1/C2=C/c1ccc(Cl)cc1 (stereo not given) | inactive | inactive | inactive | – | – | inactive | inactive | – | inactive
10 | CC(=O)OCC(=O)[C@@]1(O)CC[C@H]2[C@@H]3CCC4=CC(=O)CC[C@]4(C)[C@H]3C(=O)C[C@@]21C | inactive | – | inactive | inactive | inactive | inactive | inactive | – | inactive
11 | CNCCCC1c2ccccc2C=Cc2ccccc21 | inactive | inactive | inactive | inactive | inactive | inactive | inactive | – | –
12 | CC[C@H]1CN2CCc3cc(OC)c(OC)cc3[C@@H]2C[C@@H]1C[C@H]1NCCc2cc(OC)c(OC)cc21 | inactive | inactive | inactive | inactive | inactive | – | inactive | – | 658 nM (active)
13 | C[C@]12C[C@H](O)[C@H]3[C@@H](CCC4=CC(=O)CC[C@@]43C)[C@@H]1CC[C@@H]2C(=O)CO | inactive | inactive | inactive | inactive | inactive | inactive | inactive | – | –
14 | C[C@]12CC[C@@H]3c4ccc(O)cc4CC[C@H]3[C@@H]1CCC2=O | inactive | inactive | inactive | inactive | inactive | inactive | inactive | inactive | –
15 | CCN(CC)CCOC(=O)C1(C2CCCCC2)CCCCC1 | inactive | inactive | inactive | inactive | inactive | inactive | – | – | –
16 | C[C@H]1O[C@@H](n2cc(F)c(=O)[nH]c2=O)[C@H](O)[C@@H]1O | inactive | inactive | inactive | – | – | inactive | inactive | – | inactive
17 | C#CCN(C)Cc1ccccc1 | inactive | inactive | inactive | inactive | inactive | inactive | inactive | – | –
18 | CCN(CC)C(C)CN1c2ccccc2Sc2ccccc21 (stereo not given) | inactive | inactive | inactive | inactive | inactive | – | – | – | –
19 | CC(CN(C)C)CN1c2ccccc2CCc2ccccc21 (stereo not given) | inactive | inactive | inactive | inactive | inactive | inactive | inactive | – | –
20 | CC(C)c1c(C(=O)Nc2ccccc2)c(-c2ccccc2)c(-c2ccc(F)cc2)n1CC[C@@H](O)C[C@@H](O)CC(=O)O | inactive | inactive | inactive | – | – | inactive | – | – | inactive
21 | CN1CCN(C2Cc3ccccc3Sc3ccc(Cl)cc32)CC1 (stereo not given) | inactive | inactive | inactive | inactive | inactive | – | inactive | – | –
22 | CCN(CC)CCCC(C)Nc1c2ccc(Cl)cc2nc2ccc(OC)cc12 (stereo not given) | inactive | inactive | inactive | inactive | inactive | inactive | – | – | –
23 | NC(=O)c1ncn([C@@H]2O[C@H](CO)[C@@H](O)[C@H]2O)n1 | inactive | inactive | inactive | inactive | inactive | inactive | – | – | inactive
24 | COCCOC(=O)C1=C(C)NC(C)=C(C(=O)OC/C=C/c2ccccc2)C1c1cccc([N+](=O)[O-])c1 (stereo not given) | inactive | inactive | inactive | inactive | inactive | inactive | inactive | – | –
25 | CCCn1cnc2c1c(=O)n(CCCCC(C)=O)c(=O)n2C | inactive | inactive | inactive | inactive | inactive | inactive | inactive | inactive | –
26 | CN(C)CCC=C1c2ccccc2CCc2ccccc21 | inactive | inactive | inactive | inactive | inactive | inactive | – | – | –
